Compounds with a hit are over-represented: about 11% of the library has one in this group of screens.
PNC inhibitor: inhibitors of perinucleolar compartment assembly; PC3M PTB-GFP, PNC prevalence imaging, 16 h; active compounds read low; activity change (PNC), negative = inhibition, % at 10 µM; 3.1% of 140,000 active; AID 2417;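 active = readout at or below -70, meaning at least 70% loss of cells showing the perinucleolar compartment, a nuclear body marking cancer cells; inconclusive = readout between -30 and a set limit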
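PC3M cells stably expressing PTB-GFP, 750–1000 cells/well, treated 16 h at 37 °C with compound (23 nl of library stock), in duplicate. After paraformaldehyde fixation and Hoechst stain, imaged at 20x; PNC prevalence scored by image analysis.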
ALDH1A1 block: blocks purified human ALDH1A1 activity; Potency, µM (top dose mostly 75.3 µM), usual class: inhibitors; P00352; Purified ALDH1A1, NADH fluorescence, propionaldehyde substrate; 7.3% of 220,000 active
HTT ATP protect: cytoprotection in Huntington HTT-Q103 PC12 cell model. PC12 HTT-Q103 induced, cytoprotection, ATP luminescence, 40 h. Potency, µM (titrated, usually from 56.4 µM), most hits filed as activators. 0.14% of 230,000 active; active = well fitted curve in the direction sought with a large enough effect; inconclusive = small, poorly fitted or top-dose-only effect, or another doubt; inactive = no such curve, though single readings can be large; an effect the other way counts as inactive or inconclusive; note: nearly all actives have a fitted effect of over 45% in size
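Rat PC12, Q103 Htt exon1-GFP fusion, ecdysone promoter; tebufenozide inducer 100 nM final; compound titration; qHTS, 1500 cells/well; ATPlite luminescent read.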
HttQ103 aggreg: mutant huntingtin aggregation inhibition; 1.1% of 220,000 active; PC12 HttQ103-GFP aggregates, Acumen cytometry, 40 h; Potency, µM (highest dose often 46.1 µM), usual class: inhibitors; active = well fitted curve in the direction sought with a large enough effect; inconclusive = small, poorly fitted or top-dose-only effect, or another doubt; inactive = no such curve, though single readings can be large; an effect the other way counts as inactive or inconclusive; note: nearly all actives have a fitted effect of over 60% in size
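Quantitative HTS on tebufenozide-induced (100 nM) PC12 cells stably expressing polyQ103 Huntingtin exon 1–GFP. Reduction of bright GFP aggregates, detected by laser scanning cytometry after lysis, identified actives across the titration.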
RGS12 GoLoco inh: blocks human Gai1 binding to RGS12 GoLoco peptide, red readout. Gai1:RGS12 GoLoco peptide FP, rhodamine, 10 min. Potency, µM (top dose mostly 61.6 µM), hits mostly inhibitors. 0.44% of 230,000 active; active = well fitted inhibition curve with a large enough effect, not every such curve was filed as active; inactive = no such curve, though single readings can be large or run the other way; note: nearly all actives have a fitted effect of over 30% in size
Target sequence (P63096 whole entry, looked up): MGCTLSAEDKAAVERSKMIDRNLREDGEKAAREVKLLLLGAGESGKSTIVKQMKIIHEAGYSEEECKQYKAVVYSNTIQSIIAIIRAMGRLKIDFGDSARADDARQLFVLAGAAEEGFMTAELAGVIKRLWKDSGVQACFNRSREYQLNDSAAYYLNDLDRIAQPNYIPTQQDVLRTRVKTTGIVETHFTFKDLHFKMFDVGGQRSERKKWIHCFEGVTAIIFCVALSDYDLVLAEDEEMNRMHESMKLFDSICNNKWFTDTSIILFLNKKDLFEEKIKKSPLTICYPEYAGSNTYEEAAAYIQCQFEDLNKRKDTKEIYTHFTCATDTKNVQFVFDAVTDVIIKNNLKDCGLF
HPGD inh: blocks human HPGD enzyme activity. purified HPGD, NADH fluorescence kinetic, PGE2 substrate. P15428. 4.3% of 150,000 active. AID 894. Potency, µM, hits mostly inhibitors
Target sequence (P15428 whole entry, looked up): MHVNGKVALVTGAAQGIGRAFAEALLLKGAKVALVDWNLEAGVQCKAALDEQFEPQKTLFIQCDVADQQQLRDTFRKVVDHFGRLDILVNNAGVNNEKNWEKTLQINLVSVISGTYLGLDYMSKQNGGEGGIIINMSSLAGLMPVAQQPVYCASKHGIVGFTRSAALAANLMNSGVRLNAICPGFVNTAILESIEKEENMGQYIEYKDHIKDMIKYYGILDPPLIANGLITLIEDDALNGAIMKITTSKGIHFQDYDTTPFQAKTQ
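20 nM HPGD preincubated 15 min at room temperature with compound in 50 mM Tris-HCl pH 8, 0.01% Tween 20. Started with 1 mM NAD+ and 30 uM prostaglandin E2; NADH fluorescence (360/450 nm) read 5 times over 30-s intervals, last minus first.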
Hits are given with their value; n = inactive; u = inconclusive; x = not tested or not shown; [ ] = dose if it differs, or a comment. Unless noted, calls come from the whole dose curve; as a rule, active = well fitted inhibition curve with a large enough effect (not every such curve was filed as active); inconclusive = small, poorly fitted or top-dose-only effect, or another doubt; inactive = no such curve, though single readings can be large or run the other way.

SMILES	PNC inhibitor	ALDH1A1 block	HTT ATP protect	HttQ103 aggreg	RGS12 GoLoco inh	HPGD inh
CCO/C(C)=N/n1c2nc3ccccc3nc2c2c(=O)n(CC(C)C)c(C)nc21	n	25µM	n	n	n	n
Cn1cccc1C(=O)NC(=O)CSc1cccc[n+]1[O-]	-95	u	n	n	n	n
C=C1CCO[C@@]2([C@H](O)[C@@](C)(O)CO)NC(=O)[C@]1(O)NC2=O	x	n[13.5 µM]	n[10 µM]	x	n[14.2 µM]	n
O=C(CCCCCn1c(=O)[nH]c2ccsc2c1=O)N1CCN(C2CCCCC2)CC1	n	u	n	n	n	n
COc1ccc(-n2c(Cn3nnc4ccccc43)nnc2SCC(=O)O)cc1	n	n	n	n	n	n
Cc1ccc(N2C(=O)[C@@H]3[C@H](C2=O)[C@H]2C=C(C(=O)c4ccccc4)C=CN2[C@@H]3C(=O)c2ccc(Cl)cc2)cc1	u	25µM	n[10 µM]	n	n	40µM
C=CCOc1cccc(C2C(C(=O)c3ccco3)=C(O)C(=O)N2Cc2ccncc2)c1 (stereo not drawn)	n	u	n[10 µM]	n	n	n
O=C(Nc1ccccc1)c1cc2ccccc2c(=O)s1	u	n	x	11µM	n	n
CCOc1ccc2c3c(c(=O)oc2c1OCC)CCCC3	u	u	n	n	n	n
CC(=O)NC(=S)Nc1ccc(NC(=S)NC(=O)/C=C/c2ccco2)cc1	x	x	n[10 µM]	n[9.22 µM]	n	x
Cc1ccccc1-n1ncc2c(SCC(=O)N3c4ccccc4CC3C)ncnc21 (stereo not drawn)	n	14.1µM	n	n	n	n
COc1ccc(OCCSc2nnc(Cc3cccc4ccccc34)n2N)cc1	u	u	n[10 µM]	n	n	22µM
COc1ccccc1-n1cc(C(=O)N2CCCC(CO)(Cc3ccccc3C)C2)cn1 (stereo not drawn)	x	n	n	n	n	x
Cc1cc(C)cc(C(=O)NCC(=O)OCC(=O)NCC(F)(F)F)c1	x	n	n	n	n	x
CC(C)N(C(=O)CSc1nn2c(=O)c(C(C)(C)C)nnc2s1)c1ccccc1	n	22µM	n	n	n	n
COc1ccc(C(C)=O)cc1COC(=O)c1ccc2c(c1)OCO2	n	10µM	n[10 µM]	n	n	n
COc1ccccc1NC(=O)c1ccc(-n2cccn2)nc1	n	n	n	n	n	n
O=C(OCc1ccccc1)c1cccnc1	x	x	n	n	n	x
COc1cc(OC)cc(-c2nnc(Sc3ccc(C=O)cc3[N+](=O)[O-])o2)c1	n	2µM	n	n	n	14.1µM
Cc1ccc(Cn2nnc3c(=O)n(Cc4cccc(C)c4)cnc32)cc1	u	n	n[10 µM]	n	n	5.01µM
c1cncc(-c2csc(NCc3ccco3)n2)c1	n	u	n	n	n	14.1µM
CCOc1cccc(CNc2ccc(O)cc2)c1OCc1ccc(Cl)cc1	n	2.2µM	n	n	n	n
O=Nc1c2ccc[nH]c-2c2ccc([N+](=O)[O-])cc12	x	n	x	n	n	x
Cn1cc([N+](=O)[O-])c(C(=O)Nc2nccs2)n1	x	n	n[10 µM]	n[9.22 µM]	n	x
Clc1ccc2c(c1)N(CCCN1CCCC13CCCCC3)c1ccccc1S2	x	n[13.5 µM]	n[10 µM]	x	n[14.2 µM]	n
SMILES	PNC inhibitor	ALDH1A1 block	HTT ATP protect	HttQ103 aggreg	RGS12 GoLoco inh	HPGD inh
COc1cccc(Cn2c(=O)cnc3cnc(N4CCN(C)CC4)nc32)c1	x	u	n	x	n	x
O=C1/C(=C/c2ccncc2)SC(=S)N1C1CCS(=O)(=O)C1 (stereo not drawn)	n	22.4µM	n	u	n	n
COC(=O)C1=C(C)N(CCc2ccc(OC)c(OC)c2)C(=O)/C1=C\N(C)C	n	14.1µM	n	u	n	n
COc1ccc(C(=O)Cc2ccccc2)cc1OC	-84	n	x	n	n	n
O=C(O)C1CC=CCC1C(=O)Nc1ccc(Oc2ccc(Cl)cc2)cc1 (stereo not drawn)	u	1.41µM	x	n	n	n
COCCC(=O)NNS(=O)(=O)c1ccc(Cl)cc1	u	n	x	n	n	n
COc1ccc(S(=O)(=O)NCC2CCCN(CC(C)(C)C)C2)cc1 (stereo not drawn)	x	20µM	n[10 µM]	n[9.22 µM]	n	x
COc1ccc(-n2cccc2C=O)cc1	n	11µM	n[10 µM]	n	n	n
O=C(CSc1ncn(-c2ccccc2)n1)N1CCN(c2ccccc2)CC1	n	14µM	n[0.074 µM]	n	n	28µM
Cc1ccc(C2CC2C(=O)NNC(=S)Nc2ccc(Cl)cc2)cc1 (stereo not drawn)	-96.8	8.91µM	n[10 µM]	n	n	u
COC(=O)c1cc(C)sc1NC(=S)N1CCN(CCc2ccccc2)CC1	x	14µM	n[10 µM]	n	n	x
Cc1ccc(-n2c(C)nc3oc4ccccc4c(=O)c3c2=O)cc1	n	28.2µM	n	n	n	u
COc1ccc2nc(SCC(=O)Nc3c(C)cccc3C)[nH]c2c1	n	u	n	n	n	n
Cn1c(CCNC(=O)c2cccs2)nnc1SCC(=O)N1CCN(c2ccccc2)CC1	u	28µM	n	n	n	n
Cc1cc(Nc2nn(C)c(N)c2C#N)ccc1F	x	n	n[10 µM]	n[9.22 µM]	n	x
COC(=O)CCCCC1SCC(NC(=O)OC)C1NC(=O)OC (stereo not drawn)	-86	n	n[10 µM]	n	n	n
CCOCCCNC(C(=O)Nc1ccc(OC)c(Cl)c1)c1ccccc1 (stereo not drawn)	x	2.2µM	n[10 µM]	n	n	x
COC1=C(N)C(=O)c2nc(-c3nc(C(=O)O)c(C)c(-c4ccc(OC)c(OC)c4O)c3N)ccc2C1=O	-114.6	n	x	x	n	n
COc1cc(/C=C/[N+](=O)[O-])ccc1OCc1cccc(C(=O)O)c1	x	28µM	n	n[9.22 µM]	n	x
Cc1ccc(C(=O)CC(=O)c2ccc(C(C)(C)C)cc2)cc1	x	n	n[10 µM]	n[9.22 µM]	n	x
O=C(NC(=S)Nc1ccccc1N1CCOCC1)c1sc2ccccc2c1Cl	n	u	n[10 µM]	n	n	n
Cc1ccc(C(=O)NC2CCCCCC2)o1	n	n	n	n	n	25.1µM
COc1cc2cc[n+]3cc4c(OC)c(OC)ccc4cc3c2cc1OC	x	n	n	x	n	n
Cc1oc(-c2ccccc2F)nc1CS(=O)CC(=O)NCc1ccc2c(c1)OCO2 (stereo not drawn)	n	31.6µM	n	n	n	u
Cc1cccc(S(=O)(=O)c2c(C)cc(C)nc2Cl)c1	x	n	n	n	n	x
COC(=O)[C@@]1(Cc2ccccc2)[C@H]2c3cc(C(=O)N4CCCC4)n(Cc4ccc(S(C)(=O)=O)cc4)c3C[C@H]2CN1C(=O)c1ccccc1	x	n	n	x	n	n
Cc1ccc(/C=c2\sc3n(c2=O)CN(c2ccc(Br)cc2)CN=3)o1	n	14µM	n	n	n	n

Screens from PubChem.
